# Results: article PMC7862700, “An all-to-all approach to the identification of sequence-specific readers for epigenetic DNA modifications on cytosine”
# How the values were obtained:
# Assay in all cases: DAPPL (digital affinity profiling via proximity ligation, sequencing); 10 mM Tris-HCl pH 7.5, 50 mM NaCl, 1 mM DTT, 4% glycerol, room temperature, 30 min; GST-TFs on glutathione beads, 16-mer random dsDNA library, 0.1% formaldehyde crosslink after washing; high values mean tight binding
# FEV = target: T1, FEV (Homo sapiens, UniProt Q99581 1-238); settings: protein: recombinant; tags: N-terminal GST; dsDNA, one strand shown
# T1 sequence: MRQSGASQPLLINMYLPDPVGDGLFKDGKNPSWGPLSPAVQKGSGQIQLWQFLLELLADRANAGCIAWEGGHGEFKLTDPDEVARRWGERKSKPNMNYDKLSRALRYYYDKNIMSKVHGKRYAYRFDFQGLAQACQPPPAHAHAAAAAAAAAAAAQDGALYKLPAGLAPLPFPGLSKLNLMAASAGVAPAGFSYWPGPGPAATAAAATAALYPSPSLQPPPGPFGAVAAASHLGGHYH
# In short: (§1)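 After expression in yeast as GST fusions, human transcription factors were bound to glutathione beads, DNA-barcoded and mixed with a tag-only sample. The pools were incubated with 200 nmole of a 16-mer random double-stranded DNA library in Tris/NaCl/DTT/glycerol buffer (30 min, room temperature), washed and crosslinked with 0.1% formaldehyde. Proximity ligation with BsaI/T4 ligase ran for 1 h at 37 °C, before PCR amplification and sequencing on an Illumina NextSeq500. Binding signal is a hexamer's read frequency for a factor divided by its frequency for the tag-only sample.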
# ETV5 = ETV5 (Homo sapiens, UniProt P41161 1-510); settings: protein: recombinant; tags: N-terminal GST; dsDNA, one strand shown
# Chain of ETV5 (P41161 whole entry): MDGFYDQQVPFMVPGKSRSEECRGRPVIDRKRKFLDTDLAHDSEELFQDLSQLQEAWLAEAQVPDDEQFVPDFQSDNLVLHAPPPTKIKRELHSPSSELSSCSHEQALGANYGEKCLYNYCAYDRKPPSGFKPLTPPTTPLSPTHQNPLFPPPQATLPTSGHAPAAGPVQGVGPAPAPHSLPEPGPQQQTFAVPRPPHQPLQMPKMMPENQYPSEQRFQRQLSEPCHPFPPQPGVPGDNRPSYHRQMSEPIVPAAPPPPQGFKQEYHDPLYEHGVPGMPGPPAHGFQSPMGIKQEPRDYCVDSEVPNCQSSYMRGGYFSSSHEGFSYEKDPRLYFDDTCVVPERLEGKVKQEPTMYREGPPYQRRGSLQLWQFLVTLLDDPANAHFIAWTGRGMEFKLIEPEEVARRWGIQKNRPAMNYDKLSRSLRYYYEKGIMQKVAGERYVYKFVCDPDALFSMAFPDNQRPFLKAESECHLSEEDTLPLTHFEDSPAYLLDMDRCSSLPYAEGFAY
# In short: as §1
# HSF1 = HSF1 (Homo sapiens, UniProt Q00613 1-529); settings: protein: recombinant; tags: N-terminal GST; chain copies: 3; dsDNA, one strand shown
# Chain of HSF1 (Q00613 whole entry): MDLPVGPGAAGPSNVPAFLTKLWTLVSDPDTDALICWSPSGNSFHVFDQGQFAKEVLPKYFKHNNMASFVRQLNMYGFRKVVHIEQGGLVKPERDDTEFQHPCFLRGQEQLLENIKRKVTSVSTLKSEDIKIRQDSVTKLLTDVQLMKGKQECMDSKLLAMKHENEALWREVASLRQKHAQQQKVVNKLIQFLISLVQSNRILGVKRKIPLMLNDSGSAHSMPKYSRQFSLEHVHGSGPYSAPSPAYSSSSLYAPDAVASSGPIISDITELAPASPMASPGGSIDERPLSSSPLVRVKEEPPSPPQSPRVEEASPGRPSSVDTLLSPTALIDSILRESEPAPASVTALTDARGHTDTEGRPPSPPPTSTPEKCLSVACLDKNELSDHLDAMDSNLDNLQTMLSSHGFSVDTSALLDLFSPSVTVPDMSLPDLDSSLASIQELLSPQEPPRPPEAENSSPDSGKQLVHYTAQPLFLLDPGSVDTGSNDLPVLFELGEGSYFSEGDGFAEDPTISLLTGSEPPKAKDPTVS
# In short: as §1
# SPIC = target: T2, SPIC (Homo sapiens, UniProt Q8N5J4 1-248); settings: protein: recombinant; tags: N-terminal GST; dsDNA, one strand shown
# T2 sequence: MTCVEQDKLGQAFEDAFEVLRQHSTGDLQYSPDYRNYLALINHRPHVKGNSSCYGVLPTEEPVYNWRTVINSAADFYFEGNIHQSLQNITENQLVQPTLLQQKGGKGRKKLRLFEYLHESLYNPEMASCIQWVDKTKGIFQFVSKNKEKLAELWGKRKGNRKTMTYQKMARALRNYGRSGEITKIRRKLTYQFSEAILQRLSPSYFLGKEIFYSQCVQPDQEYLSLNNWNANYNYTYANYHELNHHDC
# In short: as §1
# ELF4 = ELF4 (Homo sapiens, UniProt Q99607 1-663); settings: protein: recombinant; tags: N-terminal GST; dsDNA, one strand shown
# Chain of ELF4 (Q99607 whole entry): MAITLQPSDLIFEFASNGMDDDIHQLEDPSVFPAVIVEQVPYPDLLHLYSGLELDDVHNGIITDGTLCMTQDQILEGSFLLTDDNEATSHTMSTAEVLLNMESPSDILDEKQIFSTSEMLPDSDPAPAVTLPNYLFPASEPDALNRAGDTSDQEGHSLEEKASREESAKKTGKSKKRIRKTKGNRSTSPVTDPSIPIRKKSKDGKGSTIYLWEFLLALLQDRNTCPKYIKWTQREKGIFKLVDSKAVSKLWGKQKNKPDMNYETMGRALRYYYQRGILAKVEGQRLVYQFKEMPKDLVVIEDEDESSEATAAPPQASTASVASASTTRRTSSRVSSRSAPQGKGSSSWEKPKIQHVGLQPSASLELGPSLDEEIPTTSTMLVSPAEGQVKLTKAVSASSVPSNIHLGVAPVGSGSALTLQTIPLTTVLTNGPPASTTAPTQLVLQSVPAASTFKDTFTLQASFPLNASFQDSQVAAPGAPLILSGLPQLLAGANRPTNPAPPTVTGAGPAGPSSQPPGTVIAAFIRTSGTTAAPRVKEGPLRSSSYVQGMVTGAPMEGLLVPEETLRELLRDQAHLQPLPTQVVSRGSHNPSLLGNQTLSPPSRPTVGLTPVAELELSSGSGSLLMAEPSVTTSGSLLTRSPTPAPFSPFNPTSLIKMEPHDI
# In short: as §1
# ELK4 = target: T3, ELK4 (Homo sapiens, UniProt P28324-2 1-405); settings: protein: recombinant; tags: N-terminal GST; dsDNA, one strand shown
# T3 sequence: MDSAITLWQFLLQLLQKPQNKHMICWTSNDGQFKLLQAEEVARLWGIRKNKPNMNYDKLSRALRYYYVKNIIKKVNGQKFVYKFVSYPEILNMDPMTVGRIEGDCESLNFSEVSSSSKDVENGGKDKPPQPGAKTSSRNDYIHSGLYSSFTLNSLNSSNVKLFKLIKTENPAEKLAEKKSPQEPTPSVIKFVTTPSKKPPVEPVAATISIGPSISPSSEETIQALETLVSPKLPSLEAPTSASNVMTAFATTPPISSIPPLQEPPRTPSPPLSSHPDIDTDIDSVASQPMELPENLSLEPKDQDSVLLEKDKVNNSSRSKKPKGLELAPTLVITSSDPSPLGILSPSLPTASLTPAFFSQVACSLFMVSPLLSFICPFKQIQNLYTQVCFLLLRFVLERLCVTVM
# In short: as §1
# ETV2 = target: T4, ETV2 (Homo sapiens, UniProt O00321 1-342); settings: protein: recombinant; tags: N-terminal GST; dsDNA, one strand shown
# T4 sequence: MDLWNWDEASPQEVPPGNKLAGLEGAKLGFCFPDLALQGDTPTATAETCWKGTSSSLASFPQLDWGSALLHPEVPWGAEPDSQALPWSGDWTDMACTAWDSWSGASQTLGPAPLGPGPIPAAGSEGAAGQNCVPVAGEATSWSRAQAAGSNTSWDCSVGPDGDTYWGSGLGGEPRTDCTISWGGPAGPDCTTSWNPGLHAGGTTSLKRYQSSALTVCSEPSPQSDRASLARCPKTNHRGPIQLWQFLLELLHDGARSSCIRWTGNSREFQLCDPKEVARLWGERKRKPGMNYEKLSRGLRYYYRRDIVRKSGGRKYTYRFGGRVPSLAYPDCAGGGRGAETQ
# In short: as §1
# ELF3 = target: T5, ELF3 (Homo sapiens, UniProt P78545 1-371); settings: protein: recombinant; tags: N-terminal GST; dsDNA, one strand shown
# T5 sequence: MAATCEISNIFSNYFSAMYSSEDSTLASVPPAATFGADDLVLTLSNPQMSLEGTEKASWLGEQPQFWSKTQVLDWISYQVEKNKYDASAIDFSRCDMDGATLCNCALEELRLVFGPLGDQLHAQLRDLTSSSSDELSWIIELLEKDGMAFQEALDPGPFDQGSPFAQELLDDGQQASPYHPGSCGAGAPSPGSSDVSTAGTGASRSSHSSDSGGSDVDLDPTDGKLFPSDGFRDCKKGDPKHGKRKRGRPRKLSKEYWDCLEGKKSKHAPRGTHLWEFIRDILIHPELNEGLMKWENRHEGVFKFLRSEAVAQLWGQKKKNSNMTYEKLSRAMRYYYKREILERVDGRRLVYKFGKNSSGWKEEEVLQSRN
# In short: as §1
# CRX = CRX (Homo sapiens, UniProt O43186 1-299); settings: protein: recombinant; tags: N-terminal GST; dsDNA, one strand shown
# Chain of CRX (O43186 whole entry): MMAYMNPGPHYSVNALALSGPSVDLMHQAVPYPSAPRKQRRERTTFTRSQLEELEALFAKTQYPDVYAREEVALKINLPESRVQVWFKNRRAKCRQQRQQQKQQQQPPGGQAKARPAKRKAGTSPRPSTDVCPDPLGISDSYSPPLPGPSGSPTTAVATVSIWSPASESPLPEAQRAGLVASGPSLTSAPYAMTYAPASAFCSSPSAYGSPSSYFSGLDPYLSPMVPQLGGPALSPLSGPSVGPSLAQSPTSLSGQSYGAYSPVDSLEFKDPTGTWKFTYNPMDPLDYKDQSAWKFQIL
# In short: as §1
# ETV1 = ETV1 (Homo sapiens, UniProt P50549 1-477); settings: protein: recombinant; tags: N-terminal GST; dsDNA, one strand shown
# Chain of ETV1 (P50549 whole entry): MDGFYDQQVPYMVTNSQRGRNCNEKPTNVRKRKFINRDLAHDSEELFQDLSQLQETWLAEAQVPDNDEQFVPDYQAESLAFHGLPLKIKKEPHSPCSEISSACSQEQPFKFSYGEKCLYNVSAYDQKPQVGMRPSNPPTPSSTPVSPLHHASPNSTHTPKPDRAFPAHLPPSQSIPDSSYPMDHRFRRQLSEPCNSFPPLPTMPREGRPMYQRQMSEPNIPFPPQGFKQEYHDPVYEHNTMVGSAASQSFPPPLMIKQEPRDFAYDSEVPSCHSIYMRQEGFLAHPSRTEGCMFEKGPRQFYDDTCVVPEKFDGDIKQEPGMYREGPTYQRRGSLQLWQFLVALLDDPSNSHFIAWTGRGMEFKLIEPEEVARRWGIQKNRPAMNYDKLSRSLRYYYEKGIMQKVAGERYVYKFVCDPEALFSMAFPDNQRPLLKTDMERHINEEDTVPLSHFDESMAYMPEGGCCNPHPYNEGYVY
# In short: as §1
# ERF = target: T6, ERF (Homo sapiens, UniProt P50548 1-548); settings: protein: recombinant; tags: N-terminal GST; dsDNA, one strand shown
# T6 sequence: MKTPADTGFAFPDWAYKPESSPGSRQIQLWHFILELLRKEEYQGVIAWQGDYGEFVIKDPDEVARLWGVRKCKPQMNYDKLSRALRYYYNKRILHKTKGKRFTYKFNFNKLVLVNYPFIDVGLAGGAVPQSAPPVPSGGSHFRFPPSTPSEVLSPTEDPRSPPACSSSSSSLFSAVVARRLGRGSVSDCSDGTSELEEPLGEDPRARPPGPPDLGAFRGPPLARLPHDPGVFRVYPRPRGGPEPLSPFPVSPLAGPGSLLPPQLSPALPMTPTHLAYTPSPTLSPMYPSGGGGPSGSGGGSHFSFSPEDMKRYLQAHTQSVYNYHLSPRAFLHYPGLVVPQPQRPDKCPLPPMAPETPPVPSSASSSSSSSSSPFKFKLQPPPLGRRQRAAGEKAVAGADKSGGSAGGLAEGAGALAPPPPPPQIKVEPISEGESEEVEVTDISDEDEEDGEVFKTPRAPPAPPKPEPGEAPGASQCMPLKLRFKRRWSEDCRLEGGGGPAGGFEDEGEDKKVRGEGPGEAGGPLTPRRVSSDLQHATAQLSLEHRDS
# In short: as §1
# ETV3L = target: T7, ETV3L (Homo sapiens, UniProt Q6ZN32 1-361); settings: protein: recombinant; tags: N-terminal GST; dsDNA, one strand shown
# T7 sequence: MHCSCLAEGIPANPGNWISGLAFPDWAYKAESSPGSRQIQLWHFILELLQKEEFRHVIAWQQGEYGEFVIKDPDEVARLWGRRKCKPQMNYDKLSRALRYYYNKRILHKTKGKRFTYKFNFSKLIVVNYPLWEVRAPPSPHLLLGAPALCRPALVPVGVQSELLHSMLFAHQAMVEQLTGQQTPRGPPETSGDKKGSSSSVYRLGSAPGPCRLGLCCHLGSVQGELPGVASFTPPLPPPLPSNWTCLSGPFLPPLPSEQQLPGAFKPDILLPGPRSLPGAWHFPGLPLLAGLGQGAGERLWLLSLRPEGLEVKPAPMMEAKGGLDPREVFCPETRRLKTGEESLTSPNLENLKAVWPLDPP
# In short: as §1
# ETS2 = target: T8, ETS2 (Homo sapiens, UniProt P15036 1-469); settings: protein: recombinant; tags: N-terminal GST; dsDNA, one strand shown
# T8 sequence: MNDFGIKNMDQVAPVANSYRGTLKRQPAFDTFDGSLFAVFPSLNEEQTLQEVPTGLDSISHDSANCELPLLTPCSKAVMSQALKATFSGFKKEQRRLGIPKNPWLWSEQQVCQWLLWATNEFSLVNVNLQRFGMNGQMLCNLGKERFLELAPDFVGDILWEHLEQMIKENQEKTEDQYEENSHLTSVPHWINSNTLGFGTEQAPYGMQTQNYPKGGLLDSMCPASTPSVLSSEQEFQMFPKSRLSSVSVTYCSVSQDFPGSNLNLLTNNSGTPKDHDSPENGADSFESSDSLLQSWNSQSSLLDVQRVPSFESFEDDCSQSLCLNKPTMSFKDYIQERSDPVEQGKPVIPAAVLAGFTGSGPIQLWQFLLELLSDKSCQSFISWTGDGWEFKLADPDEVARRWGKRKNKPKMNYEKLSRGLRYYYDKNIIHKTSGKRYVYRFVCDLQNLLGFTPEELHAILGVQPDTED
# In short: as §1
# SPDEF = target: T9, SPDEF (Homo sapiens, UniProt O95238 1-335); settings: protein: recombinant; tags: N-terminal GST; dsDNA, one strand shown
# T9 sequence: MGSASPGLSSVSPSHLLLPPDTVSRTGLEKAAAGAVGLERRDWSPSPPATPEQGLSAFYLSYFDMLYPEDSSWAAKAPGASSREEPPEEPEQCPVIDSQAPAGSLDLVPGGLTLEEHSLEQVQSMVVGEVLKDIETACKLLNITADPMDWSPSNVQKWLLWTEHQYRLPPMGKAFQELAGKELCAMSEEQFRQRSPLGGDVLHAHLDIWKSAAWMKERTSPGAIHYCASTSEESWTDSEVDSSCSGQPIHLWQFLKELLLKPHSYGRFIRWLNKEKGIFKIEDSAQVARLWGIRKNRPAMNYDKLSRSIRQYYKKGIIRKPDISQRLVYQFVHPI
# In short: as §1
# ETV7 = target: T10, ETV7 (Homo sapiens, UniProt Q9Y603 1-341); settings: protein: recombinant; tags: N-terminal GST; dsDNA, one strand shown
# T10 sequence: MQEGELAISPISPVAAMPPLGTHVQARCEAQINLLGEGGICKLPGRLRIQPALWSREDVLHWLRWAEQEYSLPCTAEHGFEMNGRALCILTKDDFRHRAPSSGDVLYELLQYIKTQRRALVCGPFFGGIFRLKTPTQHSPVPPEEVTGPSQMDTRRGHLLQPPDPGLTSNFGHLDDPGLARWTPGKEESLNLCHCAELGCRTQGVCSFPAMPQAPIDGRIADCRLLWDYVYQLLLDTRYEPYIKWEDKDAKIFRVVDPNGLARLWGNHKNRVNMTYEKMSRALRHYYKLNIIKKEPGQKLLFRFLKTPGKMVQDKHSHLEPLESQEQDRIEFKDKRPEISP
# In short: as §1
# ELF5 = target: T11, ELF5 (Homo sapiens, UniProt Q9UKW6-2 1-255); settings: protein: recombinant; tags: N-terminal GST; dsDNA, one strand shown
# T11 sequence: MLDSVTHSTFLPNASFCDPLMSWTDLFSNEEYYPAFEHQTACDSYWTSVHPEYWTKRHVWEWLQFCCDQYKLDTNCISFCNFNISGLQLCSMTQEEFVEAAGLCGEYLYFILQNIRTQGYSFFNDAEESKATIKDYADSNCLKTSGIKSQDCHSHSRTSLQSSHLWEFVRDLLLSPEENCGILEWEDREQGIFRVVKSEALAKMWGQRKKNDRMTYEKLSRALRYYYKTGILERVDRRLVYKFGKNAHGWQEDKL
# In short: as §1
# ETV3 = target: T12, ETV3 (Homo sapiens, UniProt P41162-2 1-143); settings: protein: recombinant; tags: N-terminal GST; dsDNA, one strand shown
# T12 sequence: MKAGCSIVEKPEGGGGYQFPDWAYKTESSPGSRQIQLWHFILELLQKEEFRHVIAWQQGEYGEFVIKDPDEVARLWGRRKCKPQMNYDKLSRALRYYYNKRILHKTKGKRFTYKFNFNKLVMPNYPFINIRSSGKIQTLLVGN
# In short: as §1
# ETV6 = ETV6 (Homo sapiens, UniProt P41212 1-452); settings: protein: recombinant; tags: N-terminal GST; dsDNA, one strand shown
# Chain of ETV6 (P41212 whole entry): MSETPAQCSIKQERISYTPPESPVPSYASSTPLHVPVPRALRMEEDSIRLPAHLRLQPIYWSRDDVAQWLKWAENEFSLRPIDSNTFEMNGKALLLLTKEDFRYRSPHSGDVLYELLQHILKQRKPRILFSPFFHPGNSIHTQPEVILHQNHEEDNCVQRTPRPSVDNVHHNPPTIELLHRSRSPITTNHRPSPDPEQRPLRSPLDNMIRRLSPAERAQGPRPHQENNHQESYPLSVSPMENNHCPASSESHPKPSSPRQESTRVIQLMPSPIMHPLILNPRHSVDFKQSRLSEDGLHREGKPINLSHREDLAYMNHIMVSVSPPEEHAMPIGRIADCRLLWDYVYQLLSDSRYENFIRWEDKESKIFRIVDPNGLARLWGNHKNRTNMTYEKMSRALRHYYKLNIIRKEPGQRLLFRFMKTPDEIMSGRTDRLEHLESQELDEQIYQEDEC
# In short: as §1
sequence,measurement,setting,value
CTTGGA,binding signal,FEV,"1.04 fold enrichment (6-mer frequency, TF over GST control)"
same,binding signal,ETV5,"1.12 fold enrichment (6-mer frequency, TF over GST control)"
same,binding signal,HSF1,"1.26 fold enrichment (6-mer frequency, TF over GST control)"
same,binding signal,SPIC,"1.2 fold enrichment (6-mer frequency, TF over GST control)"
same,binding signal,ELF4,"1.21 fold enrichment (6-mer frequency, TF over GST control)"
same,binding signal,ELK4,"1.09 fold enrichment (6-mer frequency, TF over GST control)"
same,binding signal,ETV2,"1.12 fold enrichment (6-mer frequency, TF over GST control)"
same,binding signal,ELF3,"1.3 fold enrichment (6-mer frequency, TF over GST control)"
same,binding signal,CRX,"1.17 fold enrichment (6-mer frequency, TF over GST control)"
same,binding signal,ETV1,"1.17 fold enrichment (6-mer frequency, TF over GST control)"
same,binding signal,ERF,"1.12 fold enrichment (6-mer frequency, TF over GST control)"
same,binding signal,ETV3L,"1.11 fold enrichment (6-mer frequency, TF over GST control)"
same,binding signal,ETS2,"1.14 fold enrichment (6-mer frequency, TF over GST control)"
same,binding signal,SPDEF,"1.22 fold enrichment (6-mer frequency, TF over GST control)"
same,binding signal,ETV7,"1.14 fold enrichment (6-mer frequency, TF over GST control)"
same,binding signal,ELF5,"1.09 fold enrichment (6-mer frequency, TF over GST control)"
same,binding signal,ETV3,"1.08 fold enrichment (6-mer frequency, TF over GST control)"
same,binding signal,ETV6,"1.03 fold enrichment (6-mer frequency, TF over GST control)"
